A selection: hits, their analogues and other compounds. The true share with any hit is near 2.7%.
ATXN viability – viability counter-screen for ATXN expression inhibitors. S2 cells (HEK-293 line with an ATXN2-luciferase reporter) viability, CellTiter-Fluor protease fluorescence, 24 h. Potency, µM (doses to about 56.7 µM), most hits filed as cytotoxic. actives 0.49% (n = 400,000). AID 651635; also: nearly all actives have a fitted effect of over 40% in size
TGFb inhibitor – blocks TGF-b signaling; HepG2 CAGA-GFP TGF-b/SMAD3 reporter, GFP fluorescence, 18 h; TGF-beta stimulated, 500 pg/mL final; Potency, µM (top dose mostly 46.1 µM), usual class: inhibitors; actives 1.2% (n = 410,000); also: nearly all actives have a fitted effect of over 65% in size
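Smad-responsive CAGA-GFP expression was quantified in HEPG2 cells exposed to compounds and 500 pg/mL final TGF-beta for 18 h at 37 degrees C; unstimulated wells defined full inhibition.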
HepG2 viability – counter-screen for TGF-b inhibitors: cytotoxicity in HepG2 cells; HepG2 CAGA-GFP viability, ATP luminescence, 18 h; Potency, µM (doses to about 46.1 µM), actives largely listed as cytotoxic; actives 0.76% (n = 410,000)
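CellTiter-Glo luminescence gave cytotoxicity after 18 hours at 37 degrees C. The cells were HepG2 CAGA-GFP in 1% FBS DMEM, stimulated with 500 pg/mL TGF-beta after compound addition. %Activity was normalised to no-cell wells (complete cell-killing) and DMSO (no toxicity), and curves were fitted and classified.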
ATXN2 expr inh – inhibitors of ATXN2 expression. actives 0.72% (n = 360,000). Potency, µM (top dose mostly 57 µM), usual class: inhibitors. HEK-293 ATXN2-luciferase reporter, luminescence, 24 h; also: nearly all actives have a fitted effect of over 55% in size
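qHTS (up to 57 uM final) was run with 24 h compound exposure of reporter cells at 37 °C. Each well was multiplexed: SteadyGlo luminescence measured ATXN2-luciferase expression after a fluorogenic Gly-Phe-AFC viability readout (25 uM final).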
ALOX12 inh – ALOX12 (human) lipoxygenase inhibition. P18054. purified 12hLO, xylenol orange hydroperoxide absorbance. Potency, µM (doses to about 108 µM), actives largely listed as inhibitors. actives 1.1% (n = 580,000)
Target sequence (P18054 whole entry, looked up): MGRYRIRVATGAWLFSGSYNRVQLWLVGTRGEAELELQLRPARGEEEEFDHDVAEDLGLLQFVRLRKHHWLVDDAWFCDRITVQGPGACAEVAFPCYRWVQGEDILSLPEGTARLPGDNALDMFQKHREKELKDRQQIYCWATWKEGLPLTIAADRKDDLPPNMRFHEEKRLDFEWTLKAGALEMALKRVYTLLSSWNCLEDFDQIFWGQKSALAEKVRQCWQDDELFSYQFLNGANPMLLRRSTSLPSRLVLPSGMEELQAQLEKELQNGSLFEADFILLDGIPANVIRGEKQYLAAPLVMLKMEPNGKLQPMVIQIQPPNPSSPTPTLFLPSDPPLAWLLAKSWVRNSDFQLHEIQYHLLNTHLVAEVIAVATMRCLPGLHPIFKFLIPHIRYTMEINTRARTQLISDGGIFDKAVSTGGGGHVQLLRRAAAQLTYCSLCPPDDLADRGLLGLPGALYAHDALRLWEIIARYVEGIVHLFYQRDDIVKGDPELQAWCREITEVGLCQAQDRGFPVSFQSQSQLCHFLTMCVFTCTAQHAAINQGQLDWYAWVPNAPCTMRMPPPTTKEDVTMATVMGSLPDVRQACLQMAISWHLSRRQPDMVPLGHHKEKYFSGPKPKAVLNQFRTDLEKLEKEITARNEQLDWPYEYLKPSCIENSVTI
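Hydroperoxide product was detected by ferrous iron/xylenol orange as the 573 to 405 nm absorbance ratio. Arachidonic acid at 40 uM (final) was turned over for 30 min at room temperature by 150 nM human 12hLO, pH 7.0 Hepes buffer, after 15 min compound preincubation.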
Numbers stand for hits; i = inactive; ? = inconclusive; nt = no result shown; ! = not confirmed by another sample; [ ] = dose if it differs, or a comment. Calls follow the shape of the dose curve; as a rule, active = well fitted curve in the direction sought with a large enough effect; inconclusive = small, poorly fitted or top-dose-only effect, or another doubt; inactive = no such curve, though single readings can be large; an effect the other way counts as inactive or inconclusive.

SMILES	ATXN viability	TGFb inhibitor	HepG2 viability	ATXN2 expr inh	ALOX12 inh
COc1ccc(Nc2nc(N3CCCCC3)c3ccccc3n2)cc1	?	?	i	?	28µM
COc1c(C)cccc1C(=O)Nc1ccc(N2CCN(C(=O)c3ccccc3C)CC2)cc1	?	?	i	20µM	i
Clc1ccc(N=c2ssnc2Cl)nc1	?	i	i	nt	?
CC(C)C[C@H]1CN([C@@H](Cc2ccccc2)CN2CCCC2CN2C(=S)NC[C@@H]2Cc2ccccc2)C(=S)N1CC1CCCCC1 (some centres not stated)	?	nt	nt	i	?
CCCCCCn1c(=O)n2n(c1=O)C[C@]1(OC(=O)Nc3cccs3)CN(S(=O)(=O)c3ccc(C)cc3)C[C@]1(O)C2	?	?	i	i	35.5µM
COc1cccc(Nc2n[nH]c(=S)s2)c1	i	i	i	i	44.7µM
O=C(c1cc2ccccc2[nH]1)N1CCC2(C1)NC(=O)N(Cc1ccc(F)cc1)C2=O (configuration not stated)	nt	nt	nt	nt	i
O=[N+]([O-])c1ccc(Cl)c(CN2CCCCCC2)c1	i	i	i	i	0.56µM
CC(C)c1ccc(Nc2n[nH]c(=S)s2)cc1	i	i	i	i	6.31µM
COc1ccc(C2CC(c3cccs3)=NN2S(C)(=O)=O)cc1OC (configuration not stated)	i	i	i	i	i
COc1ccc(C2NC(=S)NC3=C2CCCC3=C2SCCS2)cc1 (configuration not stated)	i	i	i	i[11.3 µM]	?
COc1cc(-c2nc3sccn3c2Nc2c(C)cccc2C)ccc1O	nt	nt	i	nt	i
CC1C=CCC2C(=O)N(c3cccc(C(=O)NCc4ccccc4)c3)C(=O)C12 (configuration not stated)	i	i	i	i	32µM
O=c1c2ccccc2nc(COc2ccccc2)n1/N=C/c1ccc(O)c(O)c1	?	i	i	nt	3.55µM
CCc1cccc2c(/C=C(/C#N)c3nc4cc(C)c(C)cc4[nH]3)c[nH]c12	nt	nt	nt	nt	i
Cn1c2ccccc2c2c3c(c4c5ccccc5n(CCC#N)c4c21)CNC3=O	nt	nt	nt	6.9µM	i
CCn1nc(C(=O)NC2CCN(Cc3ccccc3)C2)c2ccccc2c1=O (configuration not stated)	nt	nt	nt	nt	i
CC(Sc1n[nH]c(C(C)C)n1)C(=O)c1c[nH]c2ccccc12 (configuration not stated)	nt	nt	nt	nt	i
CC(C)Cc1cc(CN2CCC(CO)(Cc3cccc(C(F)(F)F)c3)CC2)[nH]n1	i	?	16µM	i[11.3 µM]	i
CCOC(=O)N1CCN(C(=O)CSc2nc3c([nH]c4ccccc43)c(=O)n2C)CC1	i	13µM	i	i	i
Cc1ccnc2c1ccc1c(C)ccnc12	nt	4.47µM	15.8µM	5.32µM	nt
COc1ccc(-c2cn(-c3ccc(C)c(Cl)c3)c(=S)[nH]2)cc1OC	i	i	i	i	?
N#CC1=C(SCC(=O)NC23CC4CC(CC(C4)C2)C3)NC(=O)C(C#N)C12CCCCC2 (configuration not stated)	?	11.2µM	i	?	?
O=C(O)c1cc(=O)c2c3nc4ccccc4oc-3cc(=O)c2[nH]1	nt	i	i	nt	nt
Brc1ccccc1-c1nc2c3ccccc3ncn2n1	i	i	i	i	i
SMILES	ATXN viability	TGFb inhibitor	HepG2 viability	ATXN2 expr inh	ALOX12 inh
COC(=O)c1ccc2nc(C3CCCCC3)c(CC(C)(C)C)n2c1	nt	?	10µM	?	?
O=C(Nc1ccc(CN2CCOCC2)cc1)c1ccc(-c2ccc(Br)cc2)o1	?	?	10µM	?	i
CC(=O)c1ccc(-c2cnc3c(NC=O)cc(-c4cccc(C(=O)N(C)C)c4)cn23)cc1	i	i	i	i	i
Cc1cccc(N2C(=O)CCSC23C(=O)N(Cc2ccc(F)cc2)c2ccccc23)c1 (configuration not stated)	nt	?	18µM	nt	i
Cc1ccc2occ(/C=N/NC(=O)[C@@H](N)Cc3ccccc3)c(=O)c2c1	i	i	10µM	i	i
O=C(CCc1ncc(-c2ccc(F)cc2)o1)N1CCCCC1Cc1ccccc1 (configuration not stated)	nt	nt	nt	nt	i
c1nc(NCc2ccc3c(c2)OCO3)c2cc(-c3ccc4c(c3)OCCO4)ccc2n1	?	?	i	i	?
Cc1csc2c(N3CCN(C(=O)NC(C)(C)C)CC3)ncnc12	i	?	i	i	?
Cn1c(SCC(=O)N2CCc3ccccc32)nnc1-c1cccc(NC(=O)c2ccccc2F)c1	nt	nt	nt	nt	35µM
O=C1CC(c2ccccc2F)Cc2nc(N3CCN(c4cccc(C(F)(F)F)c4)CC3)ncc21 (configuration not stated)	nt	nt	nt	nt	i
c1csc(CNc2ncncc2-c2ccc3c(c2)OCO3)c1	nt	nt	nt	nt	28µM
CCOC(=O)c1cn(C)nc1S(=O)(=O)N1CCOCC1	nt	nt	nt	nt	11µM
Cc1cccc(-c2nn3c(N(C)C)cc(C)nc3c2C)c1	nt	nt	nt	nt	i
CC(C)(C)c1ccc(-c2nnc(SCC(=O)N3CCOC3=O)n2C2CCCC2)cc1	nt	nt	nt	nt	i
O=C(Nc1ccc(Nc2ccccc2)cc1)c1ccc(Cl)cc1	i	i	i	nt	?
CS(=O)(=O)c1ccc(C(=O)OCC(=O)N2CCCC2)cc1[N+](=O)[O-]	nt	11µM	i	nt	nt
CCN1/C(=C2\SC(=S)N(Cc3ccccc3)C2=O)Sc2ccccc21	i	i	i	i	i
CC(C)Oc1ccc(Cc2cnc(=S)[nH]c2N)cc1	?	i	i	nt	35.5µM
Cc1ccc(C)c(CN2C(=O)c3ccccc3S(=O)(=O)c3ccc(C(=O)NCCC4=CCCCC4)cc32)c1	nt	nt	i	nt	i
COc1ccc(Cc2cnc(NC(=O)c3cc(=O)c4cc(C)ccc4o3)s2)cc1	nt	nt	nt	nt	i
CCSc1nc2c(c(=O)[nH]c(=O)n2C)n1Cc1ccccc1Cl	nt	nt	nt	nt	32µM
Cc1c(C)c(C)c(S(=O)(=O)Nc2cc(Cl)ccc2C(=O)N(C)C)c(C)c1C	nt	nt	nt	nt	40µM
COc1ccc(O)c(/C=N/NC(=O)c2ccc(CSc3nc(C)cc(C)n3)cc2)c1	i	?	i	4.47µM	i
N#C/C(=C/c1ccccc1OC(F)F)C(=O)Nc1cccc(C(F)(F)F)c1	nt	nt	nt	nt	i
Clc1ccc(-n2nnc(-c3nccs3)n2)cc1Cl	i	i	i	i	5.6µM
SMILES	ATXN viability	TGFb inhibitor	HepG2 viability	ATXN2 expr inh	ALOX12 inh
Clc1ccc(-c2cn3nc4c(nc3n2)CCCC4)cc1	nt	i	i	14.1µM	i
N#Cc1ccc2[nH]ccc2c1	nt	nt	nt	nt	i
COc1ccc(C(=O)NCCCN2CCOCC2)cc1OC	i	i	i	i	i
CC(C)N(Cc1ccc([N+](=O)[O-])cc1)c1ccccc1	nt	nt	nt	nt	i
Cc1ccc(-c2cnc(SCC(=O)Nc3ccc(Cl)cc3)o2)cc1C	nt	nt	nt	nt	i
N#CCCN(Cc1ccccc1)C(CCc1ccccc1)C(=O)NC1CCCCC1 (configuration not stated)	?	13µM	i	?	i
COc1cccc(CNCCSc2nnnn2C)c1OCc1ccc(Cl)cc1	i	17.8µM	i	?	i
S=c1[nH]nc(CCc2ccccc2)n1-c1ccccc1	i	i	i	i	?
